One sequence from paper PMC7862700, “An all-to-all approach to the identification of sequence-specific readers for epigenetic DNA modifications on cytosine” can be followed below.

Holding throughout (assay): DAPPL (digital affinity profiling via proximity ligation, sequencing); 10 mM Tris-HCl pH 7.5, 50 mM NaCl, 1 mM DTT, 4% glycerol, room temperature, 30 min; GST-TFs on glutathione beads, 16-mer random dsDNA library, 0.1% formaldehyde crosslink after washing; high values mean tight binding
Common to all, as to conditions: protein: recombinant; tags: N-terminal GST; dsDNA, one strand shown

In one assay the target is T1, GABPA (Homo sapiens, UniProt Q06546 1-454).
T1 sequence: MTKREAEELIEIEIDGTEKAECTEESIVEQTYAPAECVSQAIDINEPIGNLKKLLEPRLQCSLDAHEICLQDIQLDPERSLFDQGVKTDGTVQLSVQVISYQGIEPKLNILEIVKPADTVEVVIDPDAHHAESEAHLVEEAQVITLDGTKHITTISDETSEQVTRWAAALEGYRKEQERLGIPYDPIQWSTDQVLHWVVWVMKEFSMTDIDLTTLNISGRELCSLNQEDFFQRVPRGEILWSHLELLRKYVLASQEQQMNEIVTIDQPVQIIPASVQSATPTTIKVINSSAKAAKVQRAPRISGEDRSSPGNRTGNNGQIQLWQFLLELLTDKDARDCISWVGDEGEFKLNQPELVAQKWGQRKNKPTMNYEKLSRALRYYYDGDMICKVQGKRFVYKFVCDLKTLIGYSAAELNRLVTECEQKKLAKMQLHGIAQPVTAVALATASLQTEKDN
The essentials:
(§1)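 Pools were built from human transcription factors expressed in yeast as GST fusions, captured on glutathione beads and DNA-barcoded, along with a tag-only sample. Incubation with 200 nmole of a 16-mer random double-stranded DNA library lasted 30 min at room temperature in Tris/NaCl/DTT/glycerol buffer, and was followed by washing, 0.1% formaldehyde crosslinking, proximity ligation, PCR amplification and Illumina NextSeq500 sequencing. Binding signal is the quotient of each hexamer's read frequency for a factor and its frequency for the tag-only sample.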

Another assay has as its target T2, EHF (Homo sapiens, UniProt Q9NZC4 1-300).
T2 sequence: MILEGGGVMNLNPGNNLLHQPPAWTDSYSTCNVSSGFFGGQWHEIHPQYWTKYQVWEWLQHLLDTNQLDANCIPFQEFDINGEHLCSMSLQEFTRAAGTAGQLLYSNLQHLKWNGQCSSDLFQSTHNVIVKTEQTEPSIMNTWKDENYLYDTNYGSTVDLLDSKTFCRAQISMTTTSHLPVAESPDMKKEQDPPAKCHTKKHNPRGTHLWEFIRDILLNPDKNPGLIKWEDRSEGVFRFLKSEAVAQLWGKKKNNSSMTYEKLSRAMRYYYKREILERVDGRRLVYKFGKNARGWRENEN
The method in brief:
as §1

A further assay has as its target SPI1 (Homo sapiens, UniProt P17947 1-270). The method in brief:
as §1

In the next assay the target is ETV5 (Homo sapiens, UniProt P41161 1-510). The method in brief:
as §1

Another assay addresses ELF4 (Homo sapiens, UniProt Q99607 1-663). The essentials:
as §1

Another assay concerns the target T3, ELK4 (Homo sapiens, UniProt P28324-2 1-405).
T3 sequence: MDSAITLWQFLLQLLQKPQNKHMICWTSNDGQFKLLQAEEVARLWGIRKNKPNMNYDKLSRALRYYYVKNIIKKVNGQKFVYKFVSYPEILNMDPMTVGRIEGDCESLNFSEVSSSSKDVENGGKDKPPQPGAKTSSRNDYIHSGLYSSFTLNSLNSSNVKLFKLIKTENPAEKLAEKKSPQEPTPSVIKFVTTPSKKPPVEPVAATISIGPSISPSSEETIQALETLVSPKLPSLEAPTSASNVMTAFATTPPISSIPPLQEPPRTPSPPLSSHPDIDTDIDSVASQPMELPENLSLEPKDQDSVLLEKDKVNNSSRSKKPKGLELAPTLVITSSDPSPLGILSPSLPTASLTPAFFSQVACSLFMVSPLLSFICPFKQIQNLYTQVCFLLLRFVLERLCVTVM
The method in brief:
as §1

For a further assay, the target named is T4, ETV2 (Homo sapiens, UniProt O00321 1-342).
T4 sequence: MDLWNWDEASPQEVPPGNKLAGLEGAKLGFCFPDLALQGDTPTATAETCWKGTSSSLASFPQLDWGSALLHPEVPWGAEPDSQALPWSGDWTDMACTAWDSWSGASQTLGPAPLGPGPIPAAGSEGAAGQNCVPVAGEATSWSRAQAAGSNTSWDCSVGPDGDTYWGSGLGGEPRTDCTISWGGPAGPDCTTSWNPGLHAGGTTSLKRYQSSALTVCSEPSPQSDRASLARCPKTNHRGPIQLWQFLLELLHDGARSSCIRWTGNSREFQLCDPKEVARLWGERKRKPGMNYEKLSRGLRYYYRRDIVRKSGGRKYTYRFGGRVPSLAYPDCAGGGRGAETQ
The essentials:
as §1

The target of the next assay is ETV1 (Homo sapiens, UniProt P50549 1-477). The method in brief:
as §1

The next assay deals with T5, ERF (Homo sapiens, UniProt P50548 1-548).
T5 sequence: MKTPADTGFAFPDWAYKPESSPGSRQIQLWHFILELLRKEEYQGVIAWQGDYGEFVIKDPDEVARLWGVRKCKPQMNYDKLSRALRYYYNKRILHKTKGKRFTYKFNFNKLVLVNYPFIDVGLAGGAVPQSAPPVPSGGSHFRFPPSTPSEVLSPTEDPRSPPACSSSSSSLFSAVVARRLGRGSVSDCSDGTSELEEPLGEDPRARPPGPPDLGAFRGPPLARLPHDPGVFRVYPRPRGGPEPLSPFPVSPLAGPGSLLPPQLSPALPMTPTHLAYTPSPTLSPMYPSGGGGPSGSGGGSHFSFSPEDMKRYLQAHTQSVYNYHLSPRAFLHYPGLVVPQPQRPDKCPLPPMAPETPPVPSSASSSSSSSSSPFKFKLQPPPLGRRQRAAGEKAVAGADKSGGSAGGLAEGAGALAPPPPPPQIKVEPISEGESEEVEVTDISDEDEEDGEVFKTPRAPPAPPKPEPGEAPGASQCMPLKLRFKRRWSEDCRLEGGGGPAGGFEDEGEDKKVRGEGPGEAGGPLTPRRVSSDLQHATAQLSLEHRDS
The method in brief:
as §1

For another assay, the target named is T6, ETV7 (Homo sapiens, UniProt Q9Y603 1-341).
T6 sequence: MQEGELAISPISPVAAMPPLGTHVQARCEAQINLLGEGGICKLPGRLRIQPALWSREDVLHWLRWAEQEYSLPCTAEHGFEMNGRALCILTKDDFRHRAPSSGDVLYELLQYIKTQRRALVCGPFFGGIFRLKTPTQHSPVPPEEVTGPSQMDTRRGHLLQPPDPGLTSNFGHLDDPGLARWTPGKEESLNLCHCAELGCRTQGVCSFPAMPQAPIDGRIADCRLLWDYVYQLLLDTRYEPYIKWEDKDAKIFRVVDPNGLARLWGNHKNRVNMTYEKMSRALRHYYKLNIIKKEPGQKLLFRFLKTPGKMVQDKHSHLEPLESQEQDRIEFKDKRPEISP
The essentials:
as §1

The target of another assay is T7, ETV3 (Homo sapiens, UniProt P41162-2 1-143).
T7 sequence: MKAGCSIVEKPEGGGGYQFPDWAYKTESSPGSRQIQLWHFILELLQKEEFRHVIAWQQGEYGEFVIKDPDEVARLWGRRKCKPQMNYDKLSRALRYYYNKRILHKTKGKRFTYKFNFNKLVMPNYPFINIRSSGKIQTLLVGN
The method in brief:
as §1

Another assay has as its target ETV6 (Homo sapiens, UniProt P41212 1-452). The essentials: as §1

Sequence of ETV6 (P41212 whole entry): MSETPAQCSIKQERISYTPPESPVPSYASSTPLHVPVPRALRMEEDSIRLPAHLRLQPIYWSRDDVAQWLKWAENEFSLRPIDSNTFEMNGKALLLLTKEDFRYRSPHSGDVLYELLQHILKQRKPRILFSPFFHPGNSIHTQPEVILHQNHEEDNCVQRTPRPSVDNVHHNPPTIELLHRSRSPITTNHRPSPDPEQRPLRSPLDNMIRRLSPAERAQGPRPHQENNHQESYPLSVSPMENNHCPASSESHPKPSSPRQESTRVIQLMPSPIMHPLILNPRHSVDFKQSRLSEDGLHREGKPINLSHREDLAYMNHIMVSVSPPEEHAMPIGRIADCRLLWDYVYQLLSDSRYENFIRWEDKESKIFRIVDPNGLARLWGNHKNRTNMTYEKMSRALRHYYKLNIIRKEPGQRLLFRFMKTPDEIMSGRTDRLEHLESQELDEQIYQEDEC
Sequence of ELF4 (Q99607 whole entry): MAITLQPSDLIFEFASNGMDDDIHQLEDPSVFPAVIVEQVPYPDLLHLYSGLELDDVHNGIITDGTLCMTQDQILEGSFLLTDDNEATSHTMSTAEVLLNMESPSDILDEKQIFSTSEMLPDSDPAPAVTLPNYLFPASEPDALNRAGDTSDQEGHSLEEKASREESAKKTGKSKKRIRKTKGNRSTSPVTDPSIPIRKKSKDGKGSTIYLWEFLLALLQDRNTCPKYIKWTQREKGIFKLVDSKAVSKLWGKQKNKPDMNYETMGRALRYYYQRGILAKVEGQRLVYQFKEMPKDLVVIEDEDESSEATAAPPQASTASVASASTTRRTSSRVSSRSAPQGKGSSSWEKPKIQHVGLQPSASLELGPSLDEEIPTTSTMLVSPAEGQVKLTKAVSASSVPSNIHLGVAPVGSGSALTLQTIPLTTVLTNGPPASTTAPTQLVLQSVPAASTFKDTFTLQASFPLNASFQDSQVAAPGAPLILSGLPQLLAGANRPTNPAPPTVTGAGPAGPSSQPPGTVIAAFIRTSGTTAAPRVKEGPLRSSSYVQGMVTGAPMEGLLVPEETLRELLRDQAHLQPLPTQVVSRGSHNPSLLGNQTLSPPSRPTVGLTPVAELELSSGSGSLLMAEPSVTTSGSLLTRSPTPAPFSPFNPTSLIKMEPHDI
Sequence of ETV1 (P50549 whole entry): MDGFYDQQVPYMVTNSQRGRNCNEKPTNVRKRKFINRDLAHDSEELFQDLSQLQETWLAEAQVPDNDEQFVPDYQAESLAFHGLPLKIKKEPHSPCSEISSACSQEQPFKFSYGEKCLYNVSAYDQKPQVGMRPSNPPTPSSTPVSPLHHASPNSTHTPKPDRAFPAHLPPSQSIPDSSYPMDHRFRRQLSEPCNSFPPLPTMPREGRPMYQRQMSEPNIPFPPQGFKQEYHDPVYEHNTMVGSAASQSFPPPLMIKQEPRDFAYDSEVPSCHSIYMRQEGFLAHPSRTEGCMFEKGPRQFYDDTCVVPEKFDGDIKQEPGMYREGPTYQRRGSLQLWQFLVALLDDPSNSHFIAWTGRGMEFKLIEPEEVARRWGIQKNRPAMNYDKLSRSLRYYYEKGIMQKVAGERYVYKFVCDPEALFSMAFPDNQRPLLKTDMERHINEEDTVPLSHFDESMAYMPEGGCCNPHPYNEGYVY
Sequence of ETV5 (P41161 whole entry): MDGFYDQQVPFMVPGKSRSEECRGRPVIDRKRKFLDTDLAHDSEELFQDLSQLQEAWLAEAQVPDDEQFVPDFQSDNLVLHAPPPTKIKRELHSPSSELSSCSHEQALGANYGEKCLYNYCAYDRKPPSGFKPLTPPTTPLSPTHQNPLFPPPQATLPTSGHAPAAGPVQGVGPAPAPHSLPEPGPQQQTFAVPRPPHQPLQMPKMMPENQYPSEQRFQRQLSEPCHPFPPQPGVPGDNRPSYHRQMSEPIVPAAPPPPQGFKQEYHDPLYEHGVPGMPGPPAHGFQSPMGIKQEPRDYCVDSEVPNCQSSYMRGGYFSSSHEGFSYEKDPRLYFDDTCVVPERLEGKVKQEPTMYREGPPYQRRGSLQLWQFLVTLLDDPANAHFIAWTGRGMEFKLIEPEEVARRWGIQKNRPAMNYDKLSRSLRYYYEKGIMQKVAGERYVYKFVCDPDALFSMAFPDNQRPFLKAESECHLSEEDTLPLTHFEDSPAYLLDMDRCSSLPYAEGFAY

Take AGAAGT: the binding signal was 1.05 fold enrichment (6-mer frequency, TF over GST control) with GABPA; 1.06 fold enrichment (6-mer frequency, TF over GST control) with EHF; 1.24 fold enrichment (6-mer frequency, TF over GST control) in the assay with SPI1; 1.09 fold enrichment (6-mer frequency, TF over GST control) with ETV5; 1.06 fold enrichment (6-mer frequency, TF over GST control) in the assay with ELF4; 1.16 fold enrichment (6-mer frequency, TF over GST control) with ELK4. The binding signal in the assay with ETV2 is 1.03 fold enrichment (6-mer frequency, TF over GST control); with ETV1, 1.05 fold enrichment (6-mer frequency, TF over GST control); in the assay with ERF, 1.05 fold enrichment (6-mer frequency, TF over GST control); with ETV7, 1.13 fold enrichment (6-mer frequency, TF over GST control); with ETV3, 1.01 fold enrichment (6-mer frequency, TF over GST control); in the assay with ETV6, 1.07 fold enrichment (6-mer frequency, TF over GST control).
